Experimental data published in the supplement of paper PMC6609913.
Where a name gives a salt, the structure may show the parent alone. ± gives the standard deviation of the averaged measurements. Over roughly 1,300 compounds, “normalised cell viability” has its median near 1; the lowest 2% begin near 0.15. The entries come from a sample that favours the lowest values as a whole.

System: V-C8 + BRCA2 (BRCA2-proficient hamster cells)
Assay: normalised cell viability (fraction of plate median); higher = more viable cells (less toxic)
Details: 5 µM
Procedure, shortened: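 Hamster V-C8 cells lacking BRCA2 and V-C8 cells with BRCA2 restored were seeded in 96-well plates. Library drugs (10 mM DMSO stocks) were added 24 h later at 5 μM in 100 μl medium, next to DMSO control wells, for 3 days (screen 1) or 6 days (screen 2). Cell viability was read by resazurin assay, median-plate normalised (modified robust per cent of sample), and triplicate wells were averaged.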

Compound | normalised cell viability (treatment time: 3 days) | normalised cell viability (treatment time: 6 days)
NCC(CC(=O)O)c1ccc(Cl)cc1 (racemic) [Baclofen (R,S)] | 0.897 ± 0.079 | 0.956 ± 0.083
CCC(C)C1O[C@]2(C=C[C@@H]1C)C[C@@H]1CC(C/C=C(\C)[C@@H](OC3C[C@H](OC)[C@@H](OC4C[C@H](OC)[C@@H](O)[C@H](C)O4)[C@H](C)O3)[C@@H](C)/C=C/C=C3\COC4[C@H](O)C(C)=CC(C(=O)O1)[C@]34O)O2 (some centres undefined) [Avermectin B1a] | 0.303 ± 0.021 | 0.193 ± 0.025
CCCCCC[C@H]1C(=O)O[C@H](C)[C@H](NC(=O)c2cccc(NC=O)c2O)C(=O)O[C@@H](C)[C@@H]1OC(=O)CC(C)C [Antimycin A] | 0.148 ± 0.012 | 0.124 ± 0.011
CN1CCC2(C)c3cc(O)ccc3N(C)C12 (single isomer, unassigned; (-)) [(-)-Eseroline fumarate salt] | 0.694 ± 0.028 | 0.769 ± 0.015
CCC(=O)O[C@H]1CC[C@H]2[C@@H]3CCC4=CC(=O)CC[C@]4(C)[C@H]3CC[C@]12C [Testosterone propionate] | 0.906 ± 0.085 | 1 ± 0.1
CC[C@@]1(O)C(=O)OCc2c1cc1n(c2=O)Cc2cc3ccccc3nc2-1 [Camptothecine (S,+)] | 0.142 ± 0.014 | 0.124 ± 0.012
O=C(CCCN1CCC2(CC1)C(=O)NCN2c1ccccc1)c1ccc(F)cc1 [Spiperone] | 1.07 ± 0.04 | 0.997 ± 0.072
C=C1[C@@H]2CC[C@H]3[C@]4(C)C[C@H](O[C@@H]5O[C@H](CO)[C@@H](OS(=O)(=O)O)[C@H](OS(=O)(=O)O)[C@H]5OC(=O)CC(C)C)C[C@@H](C(=O)O)[C@H]4CC[C@]3(C2)[C@@H]1O [Atractyloside potassium salt] | 1.08 ± 0.093 | 1.15 ± 0.031
CN1[C@@H]2CC[C@H]1C[C@@H](OC(=O)C(CO)c1ccccc1)C2 (some centres undefined) [Atropine sulfate monohydrate] | 0.925 ± 0.033 | 0.988 ± 0.053
CCCC(C)(COC(N)=O)COC(=O)NC(C)C (centres undefined) [Carisoprodol] | 0.992 ± 0.042 | 1.09 ± 0.04
COc1ccc2c(c1)[C@]13CCCC[C@@H]1[C@H](C2)N(C)CC3 [Dextromethorphan hydrobromide monohydrate] | 1.13 ± 0.078 | 1.02 ± 0.054
CC(C)(N)Cc1ccccc1 [Phentermine hydrochloride] | 1 ± 0.041 | 0.995 ± 0.023
